According to PMC7862700, “An all-to-all approach to the identification of sequence-specific readers for epigenetic DNA modifications on cytosine”:

Legend:
Experiment in all cases: DAPPL (digital affinity profiling via proximity ligation, sequencing); 10 mM Tris-HCl pH 7.5, 50 mM NaCl, 1 mM DTT, 4% glycerol, room temperature, 30 min; GST-TFs on glutathione beads, 16-mer random dsDNA library, 0.1% formaldehyde crosslink after washing; high values mean tight binding
[1] = target: T1, FLI1 (Homo sapiens, UniProt Q01543 1-452); settings: protein: recombinant; tags: N-terminal GST; dsDNA, one strand shown
T1 sequence: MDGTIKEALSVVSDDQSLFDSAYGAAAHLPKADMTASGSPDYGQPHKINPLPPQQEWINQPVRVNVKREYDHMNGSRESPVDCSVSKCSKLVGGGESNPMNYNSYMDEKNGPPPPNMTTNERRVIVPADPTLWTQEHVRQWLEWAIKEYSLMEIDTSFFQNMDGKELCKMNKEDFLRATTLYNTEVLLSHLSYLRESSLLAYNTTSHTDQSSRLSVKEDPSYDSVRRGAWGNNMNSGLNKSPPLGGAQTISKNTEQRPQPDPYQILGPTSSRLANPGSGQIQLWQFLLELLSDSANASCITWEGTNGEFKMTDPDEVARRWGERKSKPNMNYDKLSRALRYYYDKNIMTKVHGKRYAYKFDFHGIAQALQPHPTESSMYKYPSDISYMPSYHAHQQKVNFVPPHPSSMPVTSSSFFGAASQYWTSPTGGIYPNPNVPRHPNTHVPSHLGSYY
Outline: (§1)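 In yeast, human transcription factors were expressed with a GST fusion, then pulled down on glutathione beads and given DNA barcodes. Pooled with a tag-only sample, they were exposed to 200 nmole of a 16-mer random double-stranded DNA library (Tris/NaCl/DTT/glycerol buffer, room temperature, 30 min), washed, crosslinked with 0.1% formaldehyde, proximity-ligated using BsaI/T4 ligase for 1 h at 37 °C, PCR-amplified and read on an Illumina NextSeq500. Each hexamer's frequency of reads for a factor, divided by the matching frequency for the tag-only sample, gives the binding signal.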

[2] = target: T2, ELK1 (Homo sapiens, UniProt P19419 1-428); settings: protein: recombinant; tags: N-terminal GST; dsDNA, one strand shown
T2 sequence: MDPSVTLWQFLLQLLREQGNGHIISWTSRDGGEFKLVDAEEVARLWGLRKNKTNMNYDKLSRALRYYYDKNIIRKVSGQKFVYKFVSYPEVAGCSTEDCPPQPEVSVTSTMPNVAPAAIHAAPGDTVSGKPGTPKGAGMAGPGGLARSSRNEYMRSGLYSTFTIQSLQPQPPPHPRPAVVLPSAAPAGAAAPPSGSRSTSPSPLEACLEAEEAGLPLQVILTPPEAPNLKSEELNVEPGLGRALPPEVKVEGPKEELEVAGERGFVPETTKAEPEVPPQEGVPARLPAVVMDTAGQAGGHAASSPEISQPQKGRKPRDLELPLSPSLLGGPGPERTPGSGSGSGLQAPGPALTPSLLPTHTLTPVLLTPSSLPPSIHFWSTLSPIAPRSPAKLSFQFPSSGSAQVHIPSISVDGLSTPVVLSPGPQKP
Outline: as §1

[3] = target: T3, GABPA (Homo sapiens, UniProt Q06546 1-454); settings: protein: recombinant; tags: N-terminal GST; dsDNA, one strand shown
T3 sequence: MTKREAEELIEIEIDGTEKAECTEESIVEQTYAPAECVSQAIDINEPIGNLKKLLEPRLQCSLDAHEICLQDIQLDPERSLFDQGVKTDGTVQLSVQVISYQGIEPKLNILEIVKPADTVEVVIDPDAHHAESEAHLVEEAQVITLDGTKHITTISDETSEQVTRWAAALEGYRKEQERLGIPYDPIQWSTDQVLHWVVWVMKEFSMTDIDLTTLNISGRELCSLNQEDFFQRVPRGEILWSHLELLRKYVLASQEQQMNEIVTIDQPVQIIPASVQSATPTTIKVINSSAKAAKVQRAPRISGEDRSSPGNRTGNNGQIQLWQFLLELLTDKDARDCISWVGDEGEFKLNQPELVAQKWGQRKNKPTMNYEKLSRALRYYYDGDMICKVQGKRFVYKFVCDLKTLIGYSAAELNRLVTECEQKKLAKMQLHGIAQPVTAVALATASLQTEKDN
Outline: as §1

[4] = target: T4, ERG (Homo sapiens, UniProt P11308 1-479); settings: protein: recombinant; tags: N-terminal GST; dsDNA, one strand shown
T4 sequence: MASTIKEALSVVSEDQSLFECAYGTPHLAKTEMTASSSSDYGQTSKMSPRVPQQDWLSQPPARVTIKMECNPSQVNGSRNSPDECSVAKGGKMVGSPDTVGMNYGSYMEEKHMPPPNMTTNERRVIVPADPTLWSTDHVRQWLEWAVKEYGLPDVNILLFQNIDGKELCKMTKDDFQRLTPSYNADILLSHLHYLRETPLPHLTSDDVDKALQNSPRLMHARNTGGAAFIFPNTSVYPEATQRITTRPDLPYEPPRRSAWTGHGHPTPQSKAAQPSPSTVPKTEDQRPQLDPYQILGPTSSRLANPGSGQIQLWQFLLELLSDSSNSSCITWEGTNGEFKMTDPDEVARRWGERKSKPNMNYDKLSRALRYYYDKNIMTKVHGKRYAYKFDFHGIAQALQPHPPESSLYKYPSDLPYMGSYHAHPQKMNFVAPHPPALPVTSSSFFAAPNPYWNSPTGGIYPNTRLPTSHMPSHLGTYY
Outline: as §1

[5] = target: ELF1 (Homo sapiens, UniProt P32519 1-619); settings: protein: recombinant; tags: N-terminal GST; dsDNA, one strand shown
Outline: as §1

[6] = target: T5, EHF (Homo sapiens, UniProt Q9NZC4 1-300); settings: protein: recombinant; tags: N-terminal GST; dsDNA, one strand shown
T5 sequence: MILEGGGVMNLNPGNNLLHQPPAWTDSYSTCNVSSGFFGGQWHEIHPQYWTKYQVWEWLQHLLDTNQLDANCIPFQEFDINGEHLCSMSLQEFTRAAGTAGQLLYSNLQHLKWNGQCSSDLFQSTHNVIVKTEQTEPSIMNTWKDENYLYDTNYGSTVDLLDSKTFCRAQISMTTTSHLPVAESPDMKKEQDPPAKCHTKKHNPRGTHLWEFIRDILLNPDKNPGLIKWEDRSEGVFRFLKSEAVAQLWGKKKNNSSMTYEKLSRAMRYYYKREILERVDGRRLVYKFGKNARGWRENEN
Outline: as §1

[7] = target: SPI1 (Homo sapiens, UniProt P17947 1-270); settings: protein: recombinant; tags: N-terminal GST; dsDNA, one strand shown
Outline: as §1

[8] = target: SPIB (Homo sapiens, UniProt Q01892 1-262); settings: protein: recombinant; tags: N-terminal GST; dsDNA, one strand shown
Outline: as §1

[9] = target: T6, ELK3 (Homo sapiens, UniProt P41970 1-407); settings: protein: recombinant; tags: N-terminal GST; dsDNA, one strand shown
T6 sequence: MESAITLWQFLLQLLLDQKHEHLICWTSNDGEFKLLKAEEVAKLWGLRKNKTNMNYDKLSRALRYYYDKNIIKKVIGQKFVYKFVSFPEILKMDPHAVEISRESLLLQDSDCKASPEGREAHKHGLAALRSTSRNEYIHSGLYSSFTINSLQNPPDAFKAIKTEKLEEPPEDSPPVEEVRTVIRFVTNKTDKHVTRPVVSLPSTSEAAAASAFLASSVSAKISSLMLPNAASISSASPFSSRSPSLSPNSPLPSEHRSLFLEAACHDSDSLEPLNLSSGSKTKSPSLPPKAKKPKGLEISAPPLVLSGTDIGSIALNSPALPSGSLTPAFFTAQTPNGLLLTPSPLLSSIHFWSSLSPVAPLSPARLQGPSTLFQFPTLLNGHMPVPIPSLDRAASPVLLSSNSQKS
Outline: as §1

[10] = target: T7, FEV (Homo sapiens, UniProt Q99581 1-238); settings: protein: recombinant; tags: N-terminal GST; dsDNA, one strand shown
T7 sequence: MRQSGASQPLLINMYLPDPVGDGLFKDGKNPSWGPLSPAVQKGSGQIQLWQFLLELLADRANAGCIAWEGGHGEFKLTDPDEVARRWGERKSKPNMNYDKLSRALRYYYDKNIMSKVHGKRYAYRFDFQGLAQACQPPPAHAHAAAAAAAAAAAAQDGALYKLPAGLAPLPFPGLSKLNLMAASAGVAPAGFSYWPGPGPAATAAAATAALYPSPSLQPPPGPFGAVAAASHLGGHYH
Outline: as §1

[11] = target: ETV5 (Homo sapiens, UniProt P41161 1-510); settings: protein: recombinant; tags: N-terminal GST; dsDNA, one strand shown
Outline: as §1

[12] = target: HSF1 (Homo sapiens, UniProt Q00613 1-529); settings: protein: recombinant; tags: N-terminal GST; chain copies: 3; dsDNA, one strand shown
Outline: as §1

[13] = target: T8, SPIC (Homo sapiens, UniProt Q8N5J4 1-248); settings: protein: recombinant; tags: N-terminal GST; dsDNA, one strand shown
T8 sequence: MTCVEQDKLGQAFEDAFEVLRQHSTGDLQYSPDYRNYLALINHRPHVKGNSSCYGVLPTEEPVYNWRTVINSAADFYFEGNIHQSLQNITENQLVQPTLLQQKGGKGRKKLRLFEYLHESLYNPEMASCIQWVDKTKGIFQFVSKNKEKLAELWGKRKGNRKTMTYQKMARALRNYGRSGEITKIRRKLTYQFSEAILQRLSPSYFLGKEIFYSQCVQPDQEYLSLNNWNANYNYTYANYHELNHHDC
Outline: as §1

[14] = target: ELF4 (Homo sapiens, UniProt Q99607 1-663); settings: protein: recombinant; tags: N-terminal GST; dsDNA, one strand shown
Outline: as §1

[15] = target: T9, ELK4 (Homo sapiens, UniProt P28324-2 1-405); settings: protein: recombinant; tags: N-terminal GST; dsDNA, one strand shown
T9 sequence: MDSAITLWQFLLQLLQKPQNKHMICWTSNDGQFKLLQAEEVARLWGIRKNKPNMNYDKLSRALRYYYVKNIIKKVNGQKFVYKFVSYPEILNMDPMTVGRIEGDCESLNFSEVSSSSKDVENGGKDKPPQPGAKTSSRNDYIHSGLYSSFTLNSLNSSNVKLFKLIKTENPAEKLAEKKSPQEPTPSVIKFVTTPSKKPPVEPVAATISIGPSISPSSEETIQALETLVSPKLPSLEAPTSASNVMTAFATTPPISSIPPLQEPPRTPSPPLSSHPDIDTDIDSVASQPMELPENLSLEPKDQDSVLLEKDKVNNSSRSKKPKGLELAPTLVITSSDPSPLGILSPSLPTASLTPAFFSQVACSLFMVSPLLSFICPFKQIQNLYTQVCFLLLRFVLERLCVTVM
Outline: as §1

[16] = target: T10, ETV2 (Homo sapiens, UniProt O00321 1-342); settings: protein: recombinant; tags: N-terminal GST; dsDNA, one strand shown
T10 sequence: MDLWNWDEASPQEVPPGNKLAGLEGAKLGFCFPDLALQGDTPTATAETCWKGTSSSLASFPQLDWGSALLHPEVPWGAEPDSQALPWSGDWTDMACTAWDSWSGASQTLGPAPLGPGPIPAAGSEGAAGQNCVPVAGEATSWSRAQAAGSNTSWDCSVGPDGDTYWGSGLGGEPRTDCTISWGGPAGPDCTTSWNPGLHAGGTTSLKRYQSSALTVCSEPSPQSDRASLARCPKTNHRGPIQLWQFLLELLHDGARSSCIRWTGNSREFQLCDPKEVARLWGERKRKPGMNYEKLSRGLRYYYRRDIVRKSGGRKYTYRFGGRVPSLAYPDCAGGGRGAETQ
Outline: as §1

[17] = target: T11, ELF3 (Homo sapiens, UniProt P78545 1-371); settings: protein: recombinant; tags: N-terminal GST; dsDNA, one strand shown
T11 sequence: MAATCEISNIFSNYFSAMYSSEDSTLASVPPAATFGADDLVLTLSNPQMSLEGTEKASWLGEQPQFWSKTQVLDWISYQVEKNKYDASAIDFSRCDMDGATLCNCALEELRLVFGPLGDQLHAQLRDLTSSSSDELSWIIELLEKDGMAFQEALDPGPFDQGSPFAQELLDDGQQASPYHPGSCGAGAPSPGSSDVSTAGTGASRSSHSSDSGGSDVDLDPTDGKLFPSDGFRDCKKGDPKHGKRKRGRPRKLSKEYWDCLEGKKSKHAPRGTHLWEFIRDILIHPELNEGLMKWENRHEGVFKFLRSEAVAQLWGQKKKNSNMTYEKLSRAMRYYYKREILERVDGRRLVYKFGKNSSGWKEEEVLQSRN
Outline: as §1

[18] = target: CRX (Homo sapiens, UniProt O43186 1-299); settings: protein: recombinant; tags: N-terminal GST; dsDNA, one strand shown
Outline: as §1

[19] = target: ETV1 (Homo sapiens, UniProt P50549 1-477); settings: protein: recombinant; tags: N-terminal GST; dsDNA, one strand shown
Outline: as §1

Sequence of CRX (O43186 whole entry): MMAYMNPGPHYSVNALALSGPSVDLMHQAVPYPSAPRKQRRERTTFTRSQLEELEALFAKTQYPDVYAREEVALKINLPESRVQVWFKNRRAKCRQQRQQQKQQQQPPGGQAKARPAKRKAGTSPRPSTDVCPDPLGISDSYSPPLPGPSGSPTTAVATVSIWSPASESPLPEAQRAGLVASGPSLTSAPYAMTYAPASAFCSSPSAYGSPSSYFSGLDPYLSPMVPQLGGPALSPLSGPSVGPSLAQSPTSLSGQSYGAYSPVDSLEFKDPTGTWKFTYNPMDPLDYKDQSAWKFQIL
Sequence of SPIB (Q01892 whole entry): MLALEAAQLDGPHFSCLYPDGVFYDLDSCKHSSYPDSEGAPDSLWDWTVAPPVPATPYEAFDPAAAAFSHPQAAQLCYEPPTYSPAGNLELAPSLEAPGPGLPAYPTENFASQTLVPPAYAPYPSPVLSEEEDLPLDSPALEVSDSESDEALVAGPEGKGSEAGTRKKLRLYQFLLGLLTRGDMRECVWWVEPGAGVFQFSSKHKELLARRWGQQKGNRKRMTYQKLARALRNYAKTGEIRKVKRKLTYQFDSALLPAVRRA
Sequence of ETV1 (P50549 whole entry): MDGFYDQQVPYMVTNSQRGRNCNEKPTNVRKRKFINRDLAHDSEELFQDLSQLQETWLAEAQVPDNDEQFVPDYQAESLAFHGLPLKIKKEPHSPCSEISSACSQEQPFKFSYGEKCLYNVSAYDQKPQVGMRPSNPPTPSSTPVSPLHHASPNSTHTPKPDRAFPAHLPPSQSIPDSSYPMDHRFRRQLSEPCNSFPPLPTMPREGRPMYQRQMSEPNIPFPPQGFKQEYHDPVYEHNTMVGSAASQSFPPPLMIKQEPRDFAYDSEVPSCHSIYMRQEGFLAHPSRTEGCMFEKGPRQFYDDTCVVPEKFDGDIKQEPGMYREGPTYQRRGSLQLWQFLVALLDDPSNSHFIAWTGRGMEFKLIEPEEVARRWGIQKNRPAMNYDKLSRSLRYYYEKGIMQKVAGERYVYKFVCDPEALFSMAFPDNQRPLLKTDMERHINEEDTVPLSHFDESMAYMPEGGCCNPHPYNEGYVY
Sequence of HSF1 (Q00613 whole entry): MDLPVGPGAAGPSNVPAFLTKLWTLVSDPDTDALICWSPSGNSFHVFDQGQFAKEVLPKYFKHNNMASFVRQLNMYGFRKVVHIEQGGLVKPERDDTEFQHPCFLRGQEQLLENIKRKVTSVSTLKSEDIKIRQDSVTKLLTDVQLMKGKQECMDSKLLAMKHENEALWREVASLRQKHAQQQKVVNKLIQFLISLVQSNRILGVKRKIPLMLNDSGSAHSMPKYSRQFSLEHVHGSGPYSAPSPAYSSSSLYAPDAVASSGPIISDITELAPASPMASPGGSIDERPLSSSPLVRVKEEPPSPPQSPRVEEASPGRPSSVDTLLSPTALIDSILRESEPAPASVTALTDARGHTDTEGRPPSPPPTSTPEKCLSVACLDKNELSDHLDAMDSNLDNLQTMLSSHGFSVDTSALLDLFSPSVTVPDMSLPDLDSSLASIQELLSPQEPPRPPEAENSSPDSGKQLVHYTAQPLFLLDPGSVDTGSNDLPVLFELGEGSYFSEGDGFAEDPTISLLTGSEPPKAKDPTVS
Sequence of ELF1 (P32519 whole entry): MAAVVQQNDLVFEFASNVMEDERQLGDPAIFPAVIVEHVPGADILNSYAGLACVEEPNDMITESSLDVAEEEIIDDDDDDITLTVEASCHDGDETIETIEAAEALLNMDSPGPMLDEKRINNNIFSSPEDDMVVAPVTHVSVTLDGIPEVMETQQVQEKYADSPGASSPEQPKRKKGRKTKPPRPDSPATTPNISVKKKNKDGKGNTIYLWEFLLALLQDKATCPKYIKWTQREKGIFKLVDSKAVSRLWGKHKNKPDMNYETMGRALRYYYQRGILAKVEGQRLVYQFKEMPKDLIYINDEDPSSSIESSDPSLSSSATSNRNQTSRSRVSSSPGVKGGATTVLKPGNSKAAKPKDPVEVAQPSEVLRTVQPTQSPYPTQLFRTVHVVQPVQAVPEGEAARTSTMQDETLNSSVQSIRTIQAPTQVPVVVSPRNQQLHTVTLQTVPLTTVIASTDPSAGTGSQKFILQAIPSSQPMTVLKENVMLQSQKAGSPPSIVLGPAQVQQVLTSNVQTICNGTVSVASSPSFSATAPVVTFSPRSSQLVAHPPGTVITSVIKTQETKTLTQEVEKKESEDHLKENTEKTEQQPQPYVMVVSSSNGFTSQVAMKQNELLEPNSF
Sequence of ELF4 (Q99607 whole entry): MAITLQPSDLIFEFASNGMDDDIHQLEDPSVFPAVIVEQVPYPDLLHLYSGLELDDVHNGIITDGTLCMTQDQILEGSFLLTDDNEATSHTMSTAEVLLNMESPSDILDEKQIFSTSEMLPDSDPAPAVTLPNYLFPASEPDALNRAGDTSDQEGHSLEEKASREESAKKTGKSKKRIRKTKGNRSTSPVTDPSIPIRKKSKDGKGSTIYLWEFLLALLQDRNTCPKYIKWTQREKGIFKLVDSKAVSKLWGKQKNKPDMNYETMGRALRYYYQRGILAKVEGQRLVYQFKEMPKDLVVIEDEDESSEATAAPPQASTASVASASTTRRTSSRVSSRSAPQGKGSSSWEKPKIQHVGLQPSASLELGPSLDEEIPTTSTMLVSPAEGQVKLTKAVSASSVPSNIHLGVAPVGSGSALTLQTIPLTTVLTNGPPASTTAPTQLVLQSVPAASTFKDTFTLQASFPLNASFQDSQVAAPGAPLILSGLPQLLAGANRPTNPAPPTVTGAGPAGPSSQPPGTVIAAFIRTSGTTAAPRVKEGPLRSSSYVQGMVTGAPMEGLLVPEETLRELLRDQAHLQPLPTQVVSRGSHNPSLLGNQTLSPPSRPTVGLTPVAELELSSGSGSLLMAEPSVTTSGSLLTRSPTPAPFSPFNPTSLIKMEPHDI
Sequence of ETV5 (P41161 whole entry): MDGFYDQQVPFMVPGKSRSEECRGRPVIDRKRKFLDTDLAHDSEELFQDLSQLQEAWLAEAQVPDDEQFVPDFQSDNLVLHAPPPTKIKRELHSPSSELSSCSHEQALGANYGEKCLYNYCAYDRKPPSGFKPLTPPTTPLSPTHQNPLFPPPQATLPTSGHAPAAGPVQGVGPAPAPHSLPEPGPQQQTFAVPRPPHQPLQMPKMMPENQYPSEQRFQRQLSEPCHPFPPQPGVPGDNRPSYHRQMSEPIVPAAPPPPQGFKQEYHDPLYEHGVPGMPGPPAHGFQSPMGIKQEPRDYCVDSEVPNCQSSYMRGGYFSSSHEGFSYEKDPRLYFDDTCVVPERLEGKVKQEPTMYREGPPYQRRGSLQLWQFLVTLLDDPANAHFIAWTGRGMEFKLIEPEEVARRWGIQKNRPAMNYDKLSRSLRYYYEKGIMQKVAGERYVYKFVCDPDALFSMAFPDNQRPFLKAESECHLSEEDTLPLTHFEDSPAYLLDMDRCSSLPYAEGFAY

Sequence: ACATAT
- binding signal [1]: 1.18 fold enrichment (6-mer frequency, TF over GST control)
- binding signal [2]: 1.25 fold enrichment (6-mer frequency, TF over GST control)
- binding signal [3]: 1.3 fold enrichment (6-mer frequency, TF over GST control)
- binding signal [4]: 1.25 fold enrichment (6-mer frequency, TF over GST control)
- binding signal [5]: 1.27 fold enrichment (6-mer frequency, TF over GST control)
- binding signal [6]: 1.22 fold enrichment (6-mer frequency, TF over GST control)
- binding signal [7]: 1.2 fold enrichment (6-mer frequency, TF over GST control)
- binding signal [8]: 1.2 fold enrichment (6-mer frequency, TF over GST control)
- binding signal [9]: 1.28 fold enrichment (6-mer frequency, TF over GST control)
- binding signal [10]: 1.29 fold enrichment (6-mer frequency, TF over GST control)
- binding signal [11]: 1.32 fold enrichment (6-mer frequency, TF over GST control)
- binding signal [12]: 1.04 fold enrichment (6-mer frequency, TF over GST control)
- binding signal [13]: 1.36 fold enrichment (6-mer frequency, TF over GST control)
- binding signal [14]: 1.3 fold enrichment (6-mer frequency, TF over GST control)
- binding signal [15]: 1.22 fold enrichment (6-mer frequency, TF over GST control)
- binding signal [16]: 1.28 fold enrichment (6-mer frequency, TF over GST control)
- binding signal [17]: 1.25 fold enrichment (6-mer frequency, TF over GST control)
- binding signal [18]: 1.12 fold enrichment (6-mer frequency, TF over GST control)
- binding signal [19]: 1.26 fold enrichment (6-mer frequency, TF over GST control)
